# Results reported in ChEMBL document CHEMBL4513216, “Probing the Open Global Health Chemical Diversity Library for Multistage-Active Starting Points for Next-Generation Antimalarials” (ACS Infect Dis, 2020).
# The campaign covered roughly 69,000 compounds. About 8,600 (12%) showed an effect of 50% or more. This is one part of a sample in which strong results are shown more often than they occur.
# Test system: Plasmodium berghei
# Assay: Screen against P. berghei liver stage (PbLuc), transformed with Luciferase, at 10uM
# Format: functional, HepG2
# Conditions: tested at 10 uM
row,SMILES,INHIBITION
1,CCC(=O)N1CCN(c2cc(N(C)C)cnn2)CC1,-15.6%
2,Cc1ccc(-c2cn[nH]c2C2CCCN(c3ncccn3)C2)cc1 (stereo not drawn),27.6%
3,CCCC(=O)N1CCC(O)(Cn2c(CC)nc3ccccc3c2=O)CC1,41.5%
4,O=C(c1ccc(CNC2CCSC2)cc1)N1CCCC1 (stereo not drawn),-4.12%
5,N[C@H]1CN(C(=O)c2ccc(Cl)cc2F)C[C@@H]1C1CC1,25.7%
6,COCCC1COC2(CCN(C(=O)c3ccncc3)CC2)C1 (stereo not drawn),74.2%
7,O=C(O)c1cc2c(nc1-c1ccsc1)CCN(C(=O)C1CC1)CC2,40.8%
8,CC(C)c1nc2c(n1C)CCN(Cc1nc(-c3ccoc3)no1)C2,25.6%
9,Cc1cc(NCc2ccco2)nc2[nH]nc(N)c12,61%
10,CN(C)C(=O)N1CCc2c(nnn2C)C1COCC1CC1 (stereo not drawn),12.7%
11,CCCn1c(C)c(CC(=O)NC(C)(C)CO)c2c1CC(C)(C)CC2=O,4.25%
12,Cc1nc(C)n(CCNC2CCN(c3ncnc4c(C)csc34)CC2)n1,-12.4%
13,O=C([C@H]1C[C@H]2OCC[C@H]2N(Cc2cccnc2)C1)N1CCCO1,38.1%
14,Cc1cccc(COC[C@H]2CC[C@H]3[C@H](CCN3Cc3ccco3)O2)n1,68.4%
15,O=C(CC1CCCC1)N[C@H]1CN(Cc2c[nH]cn2)C[C@@H]1C1CC1,45.2%
16,CC(C)[C@@H]1CN(C(=O)NCc2ccco2)C[C@H]1N(C)C,31.4%
17,O=C(NCc1ccccc1)[C@H]1C[C@H]2CN(C(=O)NC3CCCC3)C[C@@H]1O2,7.65%
18,Cc1nc(N2CCCC2)ncc1-c1cc(O)nc(NCC2CCCO2)n1 (stereo not drawn),-29.6%
19,CCOCC1CN(Cc2nccs2)Cc2nn(CC3CC3)cc21 (stereo not drawn),11.4%
20,COCc1ncn2c1CN(S(=O)(=O)c1ccc(C)cc1)CC2,80.3%
21,CCOc1ccc(C(C)Nc2ncnc3c2CCNC3)cc1OCC (stereo not drawn),47.9%
22,O=C(CC1C=CCC1)Nc1ncn(CC(=O)N2CCCCCC2)n1 (stereo not drawn),50.6%
23,O=S(=O)(NCC1(c2cccs2)CCCC1)c1cccnc1,-43.5%
24,CCS(=O)(=O)N1Cc2ccccc2CC1C(=O)OCc1cc(C)no1 (stereo not drawn),60.2%
25,CCc1nnc2n1CCN(C(=O)c1ccnc(N(C)C)c1)C2,19.2%
26,COCCC(=O)N[C@H]1CC[C@H](Nc2nccc(-c3ccncc3)n2)C1,61.5%
27,Cc1nc(CN2CCOCC3(CCN(c4cnccn4)CC3)C2)cs1,-11.6%

row,SMILES,INHIBITION
1,CC(C)(CN1CCC(Cc2ccc(CO)cc2)C1)N1CCOCC1 (stereo not drawn),23.5%
2,COc1cc(CN2CCCCCC2c2cccs2)cc(OC)c1OC (stereo not drawn),29.3%
3,Cc1nc(CNC(=O)c2cc(Cn3ccnc3C(C)C)[nH]n2)sc1C,37.9%
4,COCCOCC(=O)N1C[C@@H]2CC[C@H](Oc3ccccc3)[C@@H]2C1,7.52%
5,CN(C)[C@@H]1CN(Cc2ccoc2)C[C@@H]2CCCO[C@@H]21,25.6%
6,CN1C[C@H]2CNC[C@@]2(C(=O)NC2CCN(c3ncccc3C#N)CC2)C1,36.6%
7,CNC(=O)[C@H]1C[C@H]2CN(C(=O)NCCc3ccccc3)C[C@@H]1O2,19.5%
8,Nc1cc(-c2c[nH]nc2C2CCCN2CCCc2ccccc2)ccn1 (stereo not drawn),17.8%
9,CN(C1CCCCC1)S(=O)(=O)N1CCN(Cc2ccco2)CC1,40%
10,CCN1CCOC(CNCc2cccc(OCc3ccccn3)c2)C1 (stereo not drawn),-62.8%
11,CCN(C)c1ncnc2c1CCN(Cc1ccsc1)CC2,-14.1%
12,c1ccc2c(c1)CC(n1ccnc1-c1cc3n(n1)CCNC3)CO2 (stereo not drawn),43.9%
13,CNc1nc(N2CCN(C3CCCCC3)C(CCO)C2)nc2c1CCC2 (stereo not drawn),12%
14,O=C(CCSc1ccccc1)NCC1CCN(Cc2ccsc2)CC1,27.6%
15,Cc1ccc(CN2CCOC3(CCN(C(=O)N4CCCC4)CC3)C2)cc1,15.7%
16,O=S(=O)(NCCCn1cncn1)c1ccc2c(c1)CCCC2,50.4%
17,Cc1ccc2c(c1)C1(CCNCC1)CC2NC(C)C (stereo not drawn),-22.7%
18,CC(C)n1ccnc1C1CCCN(c2ccccn2)C1 (stereo not drawn),24.6%
19,CCn1nc(C)cc1C(=O)NCc1cc(N(C)C)nc2ccccc12,54.4%
20,CCc1ccc(S(=O)(=O)Nc2cnccc2C)s1,29.85%
21,Cc1cccc(CN2C(=O)CC[C@@H]3[C@H]2CCN3Cc2ccc(F)cc2)n1,69.5%
22,CCOC(=O)C(C)NC(=O)N1CCN(c2nc3ccccc3n2C)CC1 (stereo not drawn),45%
23,CCCC(=O)N1C[C@@H]2CCN(c3cnccn3)C[C@@H]2C1,-30.7%
24,Cc1ccc(S(=O)(=O)N2CC[C@@H]3C[C@H](NC(=O)c4ccncc4)[C@@H]32)cc1,20.4%
25,Cc1nc(N)ncc1C(=O)N1CCCC(CCc2ccc(F)cc2)C1 (stereo not drawn),90.3%
26,CS(=O)(=O)N1C[C@H]2CC[C@@H](C1)N(CCC(=O)NCc1ccco1)C2,13.2%
